Screen size: about 16,000 compounds; about 2,600 (16%) were called active. Not shown: some 20% with an inconclusive outcome. Calls follow the shape of the dose curve; as a rule, active = well fitted curve in the direction sought with a large enough effect; inconclusive = small, poorly fitted or top-dose-only effect, or effect the other way; inactive = no such curve, though single readings can be large or run the other way. These entries were drawn from the full list.

Consider 66 compounds from PubChem BioAssay AID1851 (National Center for Advancing Translational Sciences (NCATS), 2009).
% is scaled to controls: 0 for no effect and ±100 for the full control effect.

The experiment deals with Cytochrome P450 2D6 (Homo sapiens) (UniProt P10635). Briefly: Cytochrome panel assay with activity outcomes. Conditions: recombinant CYP, pro-luciferin dealkylation, luminescence, p450-cyp2d6; series mostly up to 57.1 µM.
Sequence of Cytochrome P450 2D6 (Homo sapiens) (P10635 whole entry, looked up): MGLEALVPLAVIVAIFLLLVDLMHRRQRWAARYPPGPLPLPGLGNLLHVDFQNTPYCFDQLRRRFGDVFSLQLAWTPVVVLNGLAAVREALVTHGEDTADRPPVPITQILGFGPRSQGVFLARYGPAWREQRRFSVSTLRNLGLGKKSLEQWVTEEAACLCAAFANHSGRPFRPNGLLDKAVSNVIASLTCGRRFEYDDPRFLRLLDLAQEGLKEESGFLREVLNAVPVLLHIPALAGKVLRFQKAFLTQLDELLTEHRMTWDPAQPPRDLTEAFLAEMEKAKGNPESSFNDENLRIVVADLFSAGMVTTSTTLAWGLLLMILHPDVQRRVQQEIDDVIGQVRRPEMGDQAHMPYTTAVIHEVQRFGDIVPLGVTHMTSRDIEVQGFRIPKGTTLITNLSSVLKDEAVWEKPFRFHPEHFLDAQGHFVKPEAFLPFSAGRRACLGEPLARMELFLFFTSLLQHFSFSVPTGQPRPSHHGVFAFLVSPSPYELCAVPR
For the compound `COc1ccc2cc(CCC(C)=O)ccc2c1`, the activity, negative = inhibition is -4.42% [at 25.6 µM] (inactive).

Regarding `c1ccc(-c2nnc(SCCC3OCCCO3)o2)cc1`, the AC50 entry is “inactive”. The same measure, in the same setting: then `O=C1OCCC1Sc1nnc(-c2ccc(O)cc2)o1` (stereo unspecified), with “inactive”. Same read-out and setting: then `CC(C)N1CCN(c2ccc(OC[C@@H]3CO[C@@](Cn4cncn4)(c4ccc(Cl)cc4Cl)O3)cc2)CC1`, with “inactive”. For `CS[C@@H](CC(=O)O)C(=O)O`, the activity, negative = inhibition is -10.1% [at 11.4 µM] (inactive). With `O=C(c1csnn1)N1CCC2(CCCN(Cc3ccccc3)C2)CC1`, the AC50 is 1.26 µM (active). Same read-out and setting: for `Cc1ccc(/C=N\NC(=O)c2cc(OCC(F)(F)F)ccc2OCC(F)(F)F)cc1` the value was “inactive”. For the compound `COc1ccc(C(=O)Nc2cc(C(C)=O)c(/C=C/N(C)C)oc2=O)cc1`, the AC50 result was “inactive”. `N#Cc1ccc(CN2CCCC3(CCN(S(=O)(=O)c4ccccc4)CC3)C2)cc1`: the AC50 is 0.631 µM (active).

Regarding `O=C1C=CC(=Nc2cccc3c(N=C4C=CC(=O)O4)cccc23)O1`, the activity, negative = inhibition was 3.55% [at 11.4 µM] (inactive). For the compound `Cc1cccc(C)c1NC(=O)Nc1ccc(S(N)(=O)=O)cc1`, the activity, negative = inhibition was -10.2% [at 11.4 µM] (inactive). On to `CC(C)C(NC(=O)C1CCCCC1)C(=O)NC1CCN(Cc2ccccc2)CC1` (stereo unspecified), for which the AC50 result is “inactive”. `CN1CCN(c2ncnc3ccc(-c4ccccc4C#N)cc23)CC1`: the AC50 result was “inactive”. On the same count and under the same terms, then `C#C[C@]1(O)CC[C@H]2[C@H]3CCC4=Cc5oncc5C[C@]4(C)[C@@H]3CC[C@]21C`, with “inactive”; and `COc1ccc(S(=O)(=O)N2CCC(N3CCCCC3)CC2)cc1`, with 0.316 µM (active). For the compound `Cc1ccccc1C1C(C#N)=C2N=C(N)c3c(sc4c3CCCCC4)N2C2=C1C(=O)CC(C)(C)C2` (stereo unspecified), the AC50 result was “inactive”. Same read-out and setting: for `CSc1nc(C)cc(SC(C(C)=O)C(=O)Nc2ccccc2)n1` (stereo unspecified) the value was “inactive”. Same read-out and setting: then `Cc1ccc(SCCNC(=O)c2ccccc2)cc1`, with “inactive”; and `Cc1cccc(C)c1NC(=O)c1cc2c(=O)c3ccccc3oc2nc1C(F)(F)F`, with “inactive”. Same read-out and setting: then `O=C(NCCCc1ccccc1)c1cccs1`, with “inactive”. As to `Cn1c([N+](=O)[O-])cnc1COC(N)=O`, the activity, negative = inhibition was 1.78% [at 25.6 µM] (inactive). On the same count and under the same terms, then `CC1=C/C(=N/O)C([C@H]2C=C(C)CC(C)(C)[C@@H]2O)C(C)(C)C1` (stereo partly specified), with -8.52% [at 11.4 µM] (inactive). For the compound `CC(C)NC[C@H](O)c1ccc(NS(C)(=O)=O)cc1`, the AC50 result is “inactive”. Still for that read-out and setting: for `COc1cccc(-c2cncnc2NCc2ccccc2OC)c1` the value was 7.94 µM (active); for `Cc1ccc2nc(Nc3nc(-c4ccccc4)cc(=O)[nH]3)nc(C)c2c1`, “inactive”. For `CCOC(=O)N1CCN(c2nc(-c3cccs3)cc(C(F)(F)F)n2)CC1`, the AC50 entry was “inactive”.

In the case of `COc1nnc(OC)c2ccccc12`, the AC50 entry was “inactive”. The same measure, in the same setting: for `CC1(C)Cc2c(ccc3ccccc23)C(=O)N1` the value was “inactive”; for `Cn1cc(-c2nc3cncnc3n(CCN)c2=O)c2ccccc21`, “inactive”; for `Cc1[nH]nc(-c2ccc(OCc3cnn(-c4ccccc4)c3)cc2O)c1Oc1ccc(F)cc1`, 7.08 µM (active). Same read-out and setting: then `COc1ccc(C(Cl)=C(c2ccc(OC)cc2)c2ccc(OC)cc2)cc1`, with “inactive”.

Consider `COc1ccc2c(c1)C(c1ccc([N+](=O)[O-])cc1)=NNC(c1ccco1)=N2`, for which the AC50 was 11.2 µM (active).

Consider `COc1ccc2[nH]cc(CCNc3ncnc4ccc(-c5ccoc5)cc34)c2c1`, for which the AC50 was 5.01 µM (active). For `O=C(NCCCN1CCc2ccccc2C1)C1CCN(S(=O)(=O)N2CCCC2)CC1`, the AC50 was 7.94 µM (active).

As to `COCCn1c(=O)c(-c2cccc(Cl)c2)nc2cncnc21`, the AC50 entry was “inactive”. On the same count and under the same terms, then `CC(C)NC(=O)N1CCC2(CC1)CCN(C(=O)c1ccco1)CC2`, with “inactive”; and `CCCCN1C(=O)CC(Sc2ccccc2C(=O)O)C1=O` (stereo unspecified), with “inactive”.

As for `CCCC/C=C/C(NC(=O)Oc1cccc(C(F)(F)F)c1)c1ccccc1` (stereo unspecified), the AC50 was 1 µM (active). On the same count and under the same terms, for `CCOC(=O)CCCc1c[nH]c2ccccc12` the value was 17.8 µM (active); for `C=CC(=O)NC(C)(C)Cc1ccccc1`, “inactive”; for `O=C(Cn1ccc([N+](=O)[O-])n1)NCc1cccs1`, “inactive”. Same read-out and setting: for `CCOC(=O)N1CCC(NC(=O)CSCc2cnn(-c3ccccc3)c2-n2cccc2)CC1` the value was “inactive”; for `CC1(O)CC(=O)N(c2ccccc2)O1` (stereo unspecified), “inactive”. For the compound `C[C@H]1CN(CCO)CCN1c1ccccc1`, the activity, negative = inhibition is 11.2% [at 11.4 µM] (inactive). As for `O=C(Nc1ncc(Cc2ccccc2)s1)C1COc2ccccc2O1` (stereo unspecified), the AC50 entry was “inactive”. Same read-out and setting: for `C/C(=N/NC(=O)Cc1cccn1C)c1ccccc1` the value was “inactive”; for `COc1ccccc1CNS(=O)(=O)c1ccc2[nH]cc(C(=O)O)c(=O)c2c1`, “inactive”.

Regarding `N#Cc1ccc(Oc2nc(C(N)=O)cc(-c3ccccc3)n2)cc1`, the AC50 result is “inactive”. The same measure, in the same setting: for `N#CCCn1c(=O)c(CCc2ccccc2)nc2cnc(Nc3ccccc3)nc21` the value was “inactive”; for `CN1CCC2(CC1)CCN(S(=O)(=O)c1ccccc1)CC2`, “inactive”.

For `CN[C@@H]1NC(=O)c2ccccc2N1Cc1ccc(F)cc1`, the activity, negative = inhibition is 10.6% [at 11.4 µM] (inactive). On to `O=C1[C@H]2CCn3c(=O)n(-c4ccccc4)c(=O)n3[C@H]2[C@H](O)[C@H]2O[C@@H]12`, for which the activity, negative = inhibition was -6.63% [at 11.4 µM] (inactive). Still for that read-out and setting: for `c1ccc(/C(=N/Nc2nc3ccccc3s2)c2ccccn2)cc1` the value was -1.95% [at 11.4 µM] (inactive). As for `C#CCSc1n[nH]c(-c2ccco2)n1`, the activity, negative = inhibition was -1.01% [at 11.4 µM] (inactive). Turning to `Cc1cc(C)cc(OCC(=O)Nc2ccc3c4c(cccc24)CC3)c1`, the AC50 result is “inactive”. Still for that read-out and setting: then `CCC(=O)N[C@@H]1Cc2ccccc2[C@@H](c2ccccc2)C1`, with “inactive”; and `N=c1n(CCN2CCOCC2)c2ccccc2n1CC(=O)c1ccc(Cl)c(Cl)c1`, with 2 µM (active); and `Cc1nc(-n2[nH]c3c(c2=O)CCCC3)[nH]c(=O)c1Cc1ccccc1`, with “inactive”. Same read-out and setting: for `O=C(/C=C/c1ccc2c(c1)OCO2)NCCSCc1cccc(Cl)c1` the value was 0.355 µM (active); for `CC(CCc1ccccc1)NS(=O)(=O)c1ccccc1` (stereo unspecified), “inactive”. Regarding `COc1ccc(/C=N/NC(N)=S)cc1OC(=O)c1cccc2ccccc12`, the AC50 result was “inactive”. As to `CC1=NN(c2ccccc2)C(=O)[C@@H]1N=Nc1ccc(S(N)(=O)=O)cc1`, the activity, negative = inhibition is 8.14% [at 11.4 µM] (inactive). In the case of `COC(=O)c1ccc(C2C(Oc3ccccc3)C(=O)N2CCc2ccc(OC)c(OC)c2)cc1` (stereo unspecified), the AC50 entry was “inactive”. Same read-out and setting: then `Cc1c(C(=O)O)oc2ccc(S(=O)(=O)NCc3ccc4c(c3)OCO4)cc12`, with 15.8 µM (active); and `Cc1ccccc1C(=O)Nc1cccc(NC(=S)NC(=O)c2cccs2)c1`, with “inactive”; and `CN(C)c1ccc(O)c2c1C[C@H]1C[C@H]3[C@@H](N(C)C)C(=O)C(C(N)=O)=C(O)[C@]3(O)C(=O)C1=C2O`, with “inactive”.
